Results on 33 molecules are retold here after PubChem BioAssay AID1508615 (Milbrandt Lab, Department of Genetics, Washington …, 2020).

SMILES strings stand for the structures. The whole screen tested about 1,600 compounds, of which about 20 (1%) were called active.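 The calls were made as follows: active = ratio of uncleaved NAD to its breakdown product ADP-ribose above 4, meaning the enzyme was inhibited; inactive = the rest.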 Shown is part of a subset that was picked to be rich in actives.

Chain of NAD(+) hydrolase SARM1 (Homo sapiens) (Q6SZW1 whole entry, looked up): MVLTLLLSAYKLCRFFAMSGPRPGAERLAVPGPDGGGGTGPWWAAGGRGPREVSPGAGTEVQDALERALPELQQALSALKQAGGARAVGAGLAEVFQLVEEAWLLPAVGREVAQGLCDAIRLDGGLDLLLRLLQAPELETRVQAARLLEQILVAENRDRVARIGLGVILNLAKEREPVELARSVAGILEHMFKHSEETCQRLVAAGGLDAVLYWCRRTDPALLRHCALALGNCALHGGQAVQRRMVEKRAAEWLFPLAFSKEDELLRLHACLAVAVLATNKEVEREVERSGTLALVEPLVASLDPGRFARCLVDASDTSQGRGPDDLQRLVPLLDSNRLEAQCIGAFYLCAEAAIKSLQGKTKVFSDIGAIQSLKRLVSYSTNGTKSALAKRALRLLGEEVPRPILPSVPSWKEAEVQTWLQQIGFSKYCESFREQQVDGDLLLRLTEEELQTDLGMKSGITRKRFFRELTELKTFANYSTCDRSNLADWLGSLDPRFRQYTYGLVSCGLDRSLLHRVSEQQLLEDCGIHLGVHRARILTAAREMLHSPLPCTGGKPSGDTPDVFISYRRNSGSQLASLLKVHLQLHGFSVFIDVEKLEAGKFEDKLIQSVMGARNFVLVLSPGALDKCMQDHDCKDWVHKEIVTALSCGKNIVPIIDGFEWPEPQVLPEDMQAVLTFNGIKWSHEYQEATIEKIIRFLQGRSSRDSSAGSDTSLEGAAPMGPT

This test has as its target NAD(+) hydrolase SARM1 (Homo sapiens) (UniProt Q6SZW1). The test can be described thus: inhibition of SAM-TIR NAD hydrolysis to ADPR – cell lysate, HPLC readout, primary screen (AID 1508615).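 Also: substrate NAD at 5 µM with 60 min at 37 °C.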 The note with it: HEK293T SAM-TIR lysate, NAD/ADPR ratio by HPLC; at 5 µM; stronger effect = higher value.
Regarding `CCCCCn1cnc2c(=S)nc(N)[nH]c21`, the NAD/ADPR ratio was 3 (inactive).
As for `Clc1nc2nc3n(c2nc1Cl)CCC3`, the figure is 3 (inactive).
As for `N#Cc1cnn(-c2cccc(Cl)c2)c1-n1cccc1`, the figure is 3 (inactive); as for `O=C(Oc1ccc[nH]c1=O)c1cccc(Cl)c1`, 3 (inactive).
With `CCN1CCC(Nc2ccnc3cc(Cl)ccc23)CC1` the figure was 3 (inactive); with `Cc1ccc(S(=O)(=O)N(C)C)cc1[N+](=O)[O-]`, 3 (inactive).
Consider `Cc1nc(N)[nH]c(=O)c1CCCNc1ccc(CCC2(CCl)OCCO2)cc1`, for which the NAD/ADPR ratio was 3 (inactive).
With `S=C1N(c2ccccc2)CN(C2CCCCC2)CN1c1ccccc1` the figure was 3 (inactive); with `COc1cc(-c2ccc(NC(=O)NC3CC3)c(OC)c2)ccc1NC(=O)NC1CC1`, 3 (inactive).
With `COc1ccc(C(=S)N2CCN(c3ccccc3Cl)CC2)cc1OC` the figure was 3 (inactive); with `Cc1cnc2cc(Cl)ccc2c1SCC(=O)O`, 3 (inactive).
With `Cc1cc(NC(=O)c2ccccc2)nc(C)n1` the figure was 3 (inactive).
Regarding `Nc1ccc(C(=O)Nc2ccc(Nc3ccncc3)cc2)cc1`, the NAD/ADPR ratio is 3 (inactive).
With `CC1(C)SC(C)(C)N(C=O)C1C(=O)O` (stereo not drawn) the figure was 3 (inactive); with `C=CCN(CC=C)C(=O)Nc1cc(OC)ccc1OC`, 3.2 (inactive); with `Cc1ccc(N2CCN(CC(O)COc3cccc(C)c3)CC2)cc1` (stereo not drawn), 3 (inactive).
Turning to `C=CCN1CCN(c2ccncc2S(=O)(=O)N2CCN(C)CC2)CC1`, the NAD/ADPR ratio was 3 (inactive).
With `C#CCSc1nnnn1-c1ccc(Br)c(C)c1` the figure was 3 (inactive); with `Cc1cc2nc3ccc(=[N+](C)C)cc-3sc2cc1N`, 3 (inactive).
As for `c1ccc(-c2cn3ccccc3n2)cc1`, the figure is 3 (inactive); as for `O=C(O)CCC(=O)OCCN(Cc1ccc(Oc2ccc([N+](=O)[O-])cc2)cc1)C(=O)C(Cl)Cl`, 3 (inactive).
With `Cc1ccc2c(c1)sc1nncn12` the figure was 3 (inactive); with `Cc1ccc(S(=O)c2ccc([N+](=O)[O-])c3nonc23)cc1` (stereo not drawn), 13.2 (active); with `CC(=O)Nc1cc(NC(C)=O)ncn1`, 3 (inactive).
As for `CC1(C)CC[C@]2(C(=O)n3ccnc3)CC[C@]3(C)[C@H](C(=O)C=C4[C@@]5(C)C=C(C#N)C(=O)C(C)(C)[C@@H]5CC[C@]43C)[C@@H]2C1`, the NAD/ADPR ratio is 6.5 (active).
With `c1cncc(-c2nc3ccccc3s2)c1` the figure was 3 (inactive); with `Cc1c(C(C)(C(=O)O)c2c(C)n(C)c3ccccc23)c2ccccc2n1C`, 3 (inactive); with `Cc1ccc(N=Nc2c(N)nn(-c3ccccc3)c2N)cc1`, 3 (inactive).
With `Cn1cnc([N+](=O)[O-])c1Sc1nnc(-c2cccnc2)n1C` the figure was 3 (inactive); with `O=c1nccc(SCc2ccc(Cl)cc2Cl)[nH]1`, 3 (inactive); with `CN(C)C(=S)/N=c1\ssc(=S)n1Cc1ccco1`, 3 (inactive).
With `O=S(=O)(O)c1ccc2c(c1)C(C(Cl)(Cl)Cl)OC(C(Cl)(Cl)Cl)O2` (stereo not drawn) the figure was 3 (inactive); with `O=C(Nc1ccc(Cl)c([N+](=O)[O-])c1)Nc1nc2ccccc2s1`, 3 (inactive).
